Assay results reported in PubChem BioAssay (Tox21).
Several values for one entry are separate records, joined by “and”; a condition that tells them apart may be missing. Identical values can stand only once. Results filed as inconclusive are left out. A call without a number means that no potency is given here. Some structures have more than one record in an assay (separate samples or runs), and their calls can disagree. Activity calls are given as the source filed them. Unless noted, the call rests on the fitted dose curve; in most records, active means well fitted curve in the direction sought with a large enough effect in the repeat runs; inconclusive means weak or mixed curves; inactive means no such curve, though single readings can be large; an effect the other way counts as inactive or inconclusive.

Experiments:
[1] = molecular target: Progesterone receptor (Homo sapiens) (UniProt P06401); assay: qHTS assay to identify small molecule agonists of the progesterone receptor (PR) signaling pathway (AID 1346784; calls by dose curve; further: nearly all actives have a fitted effect of over 30% in size; further: potency means the concentration at half of the fitted maximal effect)
Sequence of Progesterone receptor (Homo sapiens) (P06401 whole entry, looked up): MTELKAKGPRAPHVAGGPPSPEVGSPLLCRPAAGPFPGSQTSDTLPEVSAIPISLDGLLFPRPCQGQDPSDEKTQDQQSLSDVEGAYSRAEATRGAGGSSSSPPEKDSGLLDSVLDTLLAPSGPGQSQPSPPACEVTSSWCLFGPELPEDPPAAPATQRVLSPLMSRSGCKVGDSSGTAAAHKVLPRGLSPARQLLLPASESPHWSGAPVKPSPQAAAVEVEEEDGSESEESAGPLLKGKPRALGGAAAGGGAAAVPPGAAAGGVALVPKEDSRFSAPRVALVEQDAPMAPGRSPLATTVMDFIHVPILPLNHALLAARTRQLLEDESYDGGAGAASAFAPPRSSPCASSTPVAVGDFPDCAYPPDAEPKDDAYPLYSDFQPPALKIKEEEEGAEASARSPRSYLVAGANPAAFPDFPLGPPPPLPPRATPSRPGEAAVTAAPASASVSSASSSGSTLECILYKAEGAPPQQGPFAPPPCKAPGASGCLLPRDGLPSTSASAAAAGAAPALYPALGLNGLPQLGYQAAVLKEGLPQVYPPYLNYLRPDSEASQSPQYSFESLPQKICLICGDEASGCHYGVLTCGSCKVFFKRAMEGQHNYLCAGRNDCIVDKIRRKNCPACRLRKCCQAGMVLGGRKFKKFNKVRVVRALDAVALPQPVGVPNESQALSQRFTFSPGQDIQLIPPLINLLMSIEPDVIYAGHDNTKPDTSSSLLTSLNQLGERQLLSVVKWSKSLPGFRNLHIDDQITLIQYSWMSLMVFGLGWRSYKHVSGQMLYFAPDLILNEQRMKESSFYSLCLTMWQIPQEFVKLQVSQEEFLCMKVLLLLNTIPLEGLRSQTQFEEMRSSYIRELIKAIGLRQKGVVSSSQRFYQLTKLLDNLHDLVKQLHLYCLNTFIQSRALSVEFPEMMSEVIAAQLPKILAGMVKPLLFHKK
How it was run: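 PR-UAS-bla HEK 293T cells (beta-lactamase reporter under UAS) in 2% charcoal-stripped FBS, dosed with 23 nL compound after 6 hr, incubated 16hr at 37C. LiveBLAzer B/G FRET substrate added, fluorescence read after 2 hours.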

[2] = molecular target: Progesterone receptor (Homo sapiens) (UniProt P06401); assay: qHTS assay to identify small molecule antagonists of the progesterone receptor (PR) signaling pathway (AID 1346795; active means well fitted inhibition curve with a large enough effect in the signal ratio in the repeat runs, not every such curve was filed as active; the % refers to the signal ratio; further: potency means the concentration at half of the fitted maximal effect)
How it was run: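 PR-UAS-bla HEK293T cells with beta-lactamase reporter under UAS control, in 2% charcoal-stripped FBS, treated with compounds plus 1 nM promegestone (R5020, final) for 16 hr at 37C. Read-out: FRET beta-lactamase substrate fluorescence after 2 hr at room temperature.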

[3] = qHTS assay to identify small molecule antagonists of the progesterone receptor (PR) signaling pathway - cell viability counter screen (AID 1346798); further: nearly all actives have a fitted effect of over 50% in size; further: potency means the concentration at half of the fitted maximal effect
How it was run: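 PR-UAS-bla HEK293T cells, 3,000/well in 2% charcoal-stripped FBS medium, dosed with compounds plus R5020 agonist and incubated 16 h at 37C. Viability then measured in the same wells by CellTiter-Glo luminescence after 30 min at RT.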

[4] = qHTS assay to identify small molecule agonists of the progesterone receptor (PR) signaling pathway - cell viability counter screen (AID 1346799; calls by dose curve; further: nearly all actives have a fitted effect of over 45% in size; further: potency means the concentration at half of the fitted maximal effect)
How it was run: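 Counter screen in the PR-UAS-bla HEK293T wells (2% charcoal-stripped FBS, 16 h compound exposure at 37 C) after the bla read. CellTiter-Glo added, 30 min at room temperature, luminescence read as cell viability.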

[5] = qHTS assay to identify small molecule antagonists of the TGF-beta/Smad signaling pathway - cell viability counter screen (AID 1346824); further: nearly all actives have a fitted effect of over 50% in size; further: potency means the concentration at half of the fitted maximal effect
How it was run: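 Cytotoxicity counter-screen run in the same wells as the beta-lactamase Smad reporter read: CellTiter-Glo luminescence after 30 min at room temperature. HEK 293T SBE-bla cells had 5 hr compound exposure at 37 C with TGF-beta1 (0.25 ng/mL stock).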

[6] = qHTS assay to identify small molecule agonists of the TGF-beta/Smad signaling pathway - cell viability counter screen (AID 1346829); further: nearly all actives have a fitted effect of over 45% in size; further: potency means the concentration at half of the fitted maximal effect
How it was run: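 Cytotoxicity counter screen: CellTiter-Glo luminescence (30 min, room temperature) measured in the SBE-bla HEK 293T reporter wells after 5 hr compound treatment at 37 C and the 2 hr substrate step.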

[7] = Human pregnane X receptor (PXR) small molecule agonists, qHTS cell viability counter screen (AID 1346977); further: nearly all actives have a fitted effect of over 50% in size; further: potency means the concentration at half of the fitted maximal effect
How it was run: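 PXR-Luc HepG2 cells (2,000/well, 5% charcoal-stripped FBS) preincubated 5 hr, then exposed to compounds 24 hr at 37 C. Viability read in the same wells by CellTiter-Fluor fluorescence, reagent added at 23 hr, 1 hr incubation.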

[8] = qHTS assay to identify small molecule agonists of the TGF-beta/Smad signaling pathway (AID 1346859; active means well fitted activation curve with a large enough effect in the signal ratio in the repeat runs, not every such curve was filed as active; the % refers to the signal ratio; further: series mostly up to about 77 µM)
How it was run: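 SBE-bla HEK293T cells plated overnight, then compound exposure for 5 h at 37 C. Beta-lactamase reporter read with LiveBLAzer B/G FRET substrate after 2 h at room temperature, fluorescence at 405 nm excitation, 460/530 nm emission.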

[9] = molecular target: Thyrotropin-releasing hormone receptor (Homo sapiens) (UniProt P34981); assay: qHTS assay to identify small molecule antagonists of the thyrotropin-releasing hormone receptor (TRHR) signaling pathway (AID 1346877; active means well fitted inhibition curve with a large enough effect in the repeat runs, not every such curve was filed as active; further: series mostly up to about 51 µM)
Sequence of Thyrotropin-releasing hormone receptor (Homo sapiens) (P34981 whole entry, looked up): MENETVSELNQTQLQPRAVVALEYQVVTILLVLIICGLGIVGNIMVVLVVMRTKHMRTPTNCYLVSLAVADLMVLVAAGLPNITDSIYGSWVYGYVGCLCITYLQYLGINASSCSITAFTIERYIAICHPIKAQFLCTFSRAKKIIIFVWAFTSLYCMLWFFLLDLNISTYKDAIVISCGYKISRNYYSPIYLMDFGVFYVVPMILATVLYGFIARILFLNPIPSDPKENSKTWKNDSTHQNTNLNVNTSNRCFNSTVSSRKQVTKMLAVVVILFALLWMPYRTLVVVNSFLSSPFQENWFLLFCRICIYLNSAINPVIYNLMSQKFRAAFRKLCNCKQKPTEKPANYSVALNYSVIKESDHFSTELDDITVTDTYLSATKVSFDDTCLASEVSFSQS
How it was run: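 Calcium signal in dye-loaded TRHR/HEK293 cells; compounds added 5 min before TRH (1 nM final); fluorescence monitored 3 min at 1 s steps.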

[10] = molecular target: Thyrotropin-releasing hormone receptor (Homo sapiens) (UniProt P34981); assay: qHTS assay to identify small molecule agonists of the thyrotropin-releasing hormone receptor (TRHR) signaling pathway (AID 1346891; calls by dose curve; further: series mostly up to about 58 µM)
How it was run: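 HEK293 cells expressing TRHR plated 18 h at 37 C/5% CO2, calcium dye-loaded 2 h at 37 C, then compound added (agonist mode); kinetic calcium fluorescence read 3 min at 1 s intervals; 15 concentrations in triplicate.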

| Structure (SMILES) | Potency [1] | Potency [2] | Potency [3] | Potency [4] | Potency [5] | Potency [6] | Potency [7] | outcome [8] | Potency [9] | Potency [10] |
| --- | --- | --- | --- | --- | --- | --- | --- | --- | --- | --- |
| CCCC[P+](CCCC)(CCCC)CCCC | inactive | inactive | inactive | inactive | inactive | inactive | inactive |  |  |  |
| CCCCNC(=O)NS(=O)(=O)c1ccc(C)cc1 | inactive | inactive | inactive | inactive | inactive | inactive | inactive | inactive | inactive | inactive |
| CN1CCC[C@H]1c1cccnc1 | inactive | inactive | inactive |  | inactive | inactive | inactive | inactive | inactive | inactive |
| COc1ccc2c(c1)c(CC(=O)O)c(C)n2C(=O)c1ccc(Cl)cc1 | inactive | inactive | inactive |  | inactive | inactive | inactive |  |  |  |
| CCCCC1(COC(=O)CCC(=O)O)C(=O)N(c2ccccc2)N(c2ccccc2)C1=O | inactive | inactive | inactive | inactive | inactive | inactive | inactive | inactive | inactive | inactive |
| CC12CCC(CC1)C(C)(C)O2 | inactive | inactive | inactive |  | inactive | inactive | inactive | inactive | inactive | inactive |
| C=C(C)C(=O)OCC(C)O (stereo not drawn) | inactive | inactive | inactive | inactive | inactive | inactive | inactive | inactive |  |  |
| COc1ccc(CN(CCN(C)C)c2ccccn2)cc1 | inactive | inactive | inactive | 42.8 µM (active) and 28.2 µM (active) and inactive | inactive | inactive | inactive | inactive | inactive | inactive |
| O=C(O)c1ccccc1 | inactive and 596 nM (active) | inactive | inactive | inactive | inactive | inactive | inactive | inactive |  |  |
| CN(C)CCOC(C)(c1ccccc1)c1ccccn1 (stereo not drawn) | inactive | inactive | inactive | inactive | inactive | inactive | inactive | inactive |  |  |
| CCOC(N)=O | inactive | inactive | inactive | inactive | inactive | inactive | inactive | inactive | inactive | inactive |
| CCCCCCCCCCCCCCCC[N+](C)(C)Cc1ccccc1 | inactive | inactive | 24.8 µM (active) |  | 56.7 µM (active) and 49.8 µM (active) | 45 µM (active) and 39.6 µM (active) and 19 µM (active) |  | inactive | inactive | inactive |
| CC(=O)CC(c1ccccc1)c1c(O)c2ccccc2oc1=O (stereo not drawn) | inactive | inactive | inactive |  | inactive | inactive | inactive | inactive |  |  |
| Nc1c2c(nc3ccccc13)CCCC2 | inactive | inactive | inactive |  | inactive | inactive | 54.5 µM (active) | inactive | inactive | inactive |
| O=C1NC(=O)C(c2ccccc2)(c2ccccc2)N1 | inactive | inactive | inactive | inactive | inactive | inactive | inactive | inactive | inactive | inactive |
| Cc1cc(C)nc(NS(=O)(=O)c2ccc(N)cc2)n1 | inactive | inactive | inactive | inactive | inactive | inactive | inactive | inactive | inactive | inactive |
| Nc1ccc(S(N)(=O)=O)cc1 | inactive | inactive | inactive | inactive | inactive | inactive | inactive | inactive | inactive | inactive |
| Cc1ncc([N+](=O)[O-])n1CCO | inactive | inactive | inactive | inactive | inactive | inactive | inactive | inactive | inactive | inactive |
| Cc1ccc(S(=O)(=O)O)cc1 | inactive | inactive | inactive | inactive | inactive | inactive | inactive | inactive |  |  |
| CCCc1cc(=O)[nH]c(=S)[nH]1 | inactive | inactive | inactive | inactive | inactive | inactive | inactive | inactive | inactive | inactive |
| CC(C)C(=O)Nc1ccc([N+](=O)[O-])c(C(F)(F)F)c1 | inactive | 25 µM (active) | inactive |  | inactive | inactive | 50.1 µM (active) and inactive | inactive | inactive | inactive |
| F[B-](F)(F)F | inactive | inactive | inactive | inactive | inactive | inactive | inactive | inactive | inactive | inactive |
| Nc1c(N=Nc2ccc(-c3ccc(N=Nc4cc(S(=O)(=O)O)c5ccccc5c4N)cc3)cc2)cc(S(=O)(=O)O)c2ccccc12 | inactive | inactive | inactive |  | inactive | inactive | 8.63 µM (active) | inactive |  |  |
| CCN(CC)C(=O)c1cccc(C)c1 | inactive | inactive | inactive | inactive | inactive | inactive | inactive | inactive |  |  |
| Cn1c(=O)c2c(ncn2C)n(C)c1=O | inactive | inactive | inactive |  | inactive | inactive | 39.8 µM (active) and inactive | inactive |  |  |
